Potency and affinity values are given separately.
How the values were obtained:
[1] = system: Klebsiella pneumoniae; details: Concentration 20 uM; ASSAY_TEST Inhibition of Bacterial Growth; detection method Absorption (OD600); MEDIA CAMHB; plate type 384well; NBS; CORNING #3640; time 18 hr
[2] = system: Candida albicans; details: 20 µM
[3] = system: Cryptococcus neoformans; details: Concentration 20 uM; ASSAY_TEST Inhibition of Fungal Growth; detection method Resazurin; Absorption (OD600-OD570); plate type 384well; NBS; CORNING #3640

| Structure (SMILES) | Inhibition [1] | Inhibition [2] | Inhibition [3] |
| --- | --- | --- | --- |
| COc1ccc2cc(CCC(C)=O)ccc2c1 [NABUMETONE] | 8.45% | 5.24% | -7.4% |
| CC(C)(C)NC(=O)[C@@H]1CN(Cc2cccnc2)CCN1C[C@@H](O)C[C@@H](Cc1ccccc1)C(=O)N[C@H]1c2ccccc2C[C@H]1O.O=S(=O)(O)O [INDINAVIR SULFATE] | 0.54% | 2.58% | -4.45% |
| CN1CCN(c2nc3cc(C(F)(F)F)ccc3n3cccc23)CC1.O=C(O)/C=C\C(=O)O.O=C(O)/C=C\C(=O)O | 7.65% | 3.61% | 2.72% |
| COc1cc(N)c(Cl)cc1C(=O)N[C@@H]1CCN(CCCOc2ccc(F)cc2)C[C@@H]1OC.O [(R,S)-CISAPRIDE MONOHYDRATE] | 7.83% | 1.98% | 3.24% |
| CN[C@@H]1[C@H](O)[C@H](NC)[C@H]2O[C@@]3(O)C(=O)C[C@@H](C)O[C@H]3O[C@@H]2[C@H]1O.Cl.Cl.Cl.O.O.O | 37.26% | 2.22% | -1.83% |
| CC(=O)O.CC(C)C[C@H](NC(=O)[C@@H](COC(C)(C)C)NC(=O)[C@H](Cc1ccc(O)cc1)NC(=O)[C@H](CO)NC(=O)[C@H](Cc1c[nH]c2ccccc12)NC(=O)[C@H](Cc1c[nH]cn1)NC(=O)[C@H]1CCC(=O)N1)C(=O)N[C@H](CCCNC(=N)N)C(=O)N1CCC[C@@H]1C(=O)NNC(N)=O | 2.33% | 2.52% | -3.07% |
| Nc1c2c(nc3c1CCC3)CCCC2 [IPIDACRINE] | 15% | 3.22% | -0.69% |
| O=C(O[C@H]1[C@H](Oc2ccccc2COC(=O)C2(O)C=CCCC2=O)O[C@H](CO)[C@@H](O)[C@@H]1O)c1ccccc1 (stereo partly drawn) [TREMULACIN] | 9.15% | 3.13% | -9.11% |
| CCCc1cc(=O)[nH]c(=S)[nH]1 [PROPYLTHIOURACIL] | 16.2% | 3.22% | -1.39% |
| O=C(O)CCNC(=O)c1ccc(N=Nc2ccc(O)c(C(=O)O)c2)cc1 | 9.82% | 4.41% | -5.87% |
| CN(CCOc1ccc(NS(C)(=O)=O)cc1)CCc1ccc(NS(C)(=O)=O)cc1 [DOFETILIDE] | 7.49% | 2.12% | -1.31% |
| Nc1ccc(O)c(C(=O)O)c1 [MESALAMINE] | – | 1.32% | 3.98% |
| CCOc1cc(CC(=O)N[C@@H](CC(C)C)c2ccccc2N2CCCCC2)ccc1C(=O)O [REPAGLINIDE] | 3.14% | 4.01% | -6.91% |

From ChEMBL document CHEMBL4513141, “CO-ADD screening of NIH (USA) - Clinical Collection” (2021)
